The full data set covers some 7,900 targets. This sample favours those with a hit. About 0.6% of all pairs of compound and target were hits.
Legend:
Assay in all cases: log2 fold change, soluble protein after heating vs DMSO (PISA); higher = thermal stabilisation; K562 cells, 10 uM, 30 min; active = over 0.2 and 3.5 SD of the protein, either way, in both replicates (recomputed)
erlotinib = compound: C#Cc1cccc(Nc2ncnc3cc(OCCOC)c(OCCOC)cc23)c1 [erlotinib]
In short: (§1)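 K562 cells at 2×10^6 cells/mL were given 10 μM compound for 30 min. Aliquots then went through 3 min of heating across 48°C-58°C, were pooled, and were extracted in PBS with 0.5% NP-40 at 4°C, and the supernatant after 21,000xg for 90 min was quantified by TMTpro 16plex LC-MS/MS with channel sums equalised. Thermal stability relative to control samples, from duplicates, is given as log2 fold change.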

[1] = compound: C/C(=N\NC(=O)C1=CC(=CC=C1)S(=O)(=O)N2CCOCC2)/C3=C(C=CC(=C3)Cl)O
In short: as §1

[2] = compound: C1=CC(=C(C=C1Cl)C2=NC3=NC=CN=C3C(=N2)NC4=CC=NC=C4)F
In short: as §1

[3] = compound: C1=CC(=CC=C1C2=NC3=C(N2)C=C(C=C3)C(=O)N)OC4=CC=C(C=C4)Cl
In short: as §1

[4] = compound: C1=CC2=C(C=CC(=C2)/C=C\3/C(=O)NC(=NCC4=CC=CS4)S3)N=C1
In short: as §1

[5] = compound: C1=CC2=NC=CN=C2C=C1/C=C/3\C(=O)NC(=O)S3
In short: as §1

[6] = compound: C1=CC=C(C=C1)C2=NC(=C(N2)C3=CC=NC=C3)C4=CC(=C(C=C4)Cl)O
In short: as §1

[7] = compound: C1=CC=C2C(=C1)C3=NNC4=CC=CC(=C43)C2=O
In short: as §1

[8] = compound: C1CCN(C1)C(=O)NC2=CC=CC(=C2)NC3=NC=C(C(=N3)NCCC4=CN=CN4)Br
In short: as §1

[9] = compound: C1CN(CCC1(CC2=CC=C(C=C2)Cl)N)C3=NC=NC4=C3C=CN4
In short: as §1

IRAK-1-4 Inhibitor I = compound: C1COCCN1CCN2C3=CC=CC=C3N=C2NC(=O)C4=CC(=CC=C4)[N+](=O)[O-] [IRAK-1-4 Inhibitor I]
In short: as §1

ibrutinib = compound: C=CC(=O)N1CCC[C@@H](n2nc(-c3ccc(Oc4ccccc4)cc3)c3c(N)ncnc32)C1 [ibrutinib]
In short: as §1

[10] = compound: CC(=O)c1cnc2ccc(-c3cc(Cl)c(O)c(Cl)c3)nc2c1N[C@H]1CC[C@H](CN(C)C)CC1
In short: as §1

ralimetinib = compound: CC(C)(C)Cn1c(N)nc2ccc(-c3[nH]c(C(C)(C)C)nc3-c3ccc(F)cc3)nc21 [ralimetinib]
In short: as §1

[11] = compound: CC(C)(O)CC(=O)NCCn1ccc2ncnc(Nc3ccc(Oc4cccc(C(F)(F)F)c4)c(Cl)c3)c21
In short: as §1

[12] = compound: CC(C)C1=C2N=C(C=C(N2N=C1)NCC3=CC=CC=C3)NCCCCCCN
In short: as §1

[13] = compound: CC(C)C[C@@H](C=O)NC(=O)[C@H](CC(C)C)NC(=O)[C@H](CC(C)C)NC(=O)OCc1ccccc1
In short: as §1

pinometostat = compound: CC(C)N(C[C@H]1O[C@@H](n2cnc3c(N)ncnc32)[C@H](O)[C@@H]1O)[C@H]1C[C@@H](CCc2nc3cc(C(C)(C)C)ccc3[nH]2)C1 [pinometostat]
In short: as §1

[14] = compound: CC1=C(C(CC(=O)N1)C2=CC=C(C=C2)C(F)(F)F)C(=O)NC3=C(C=C4C(=C3)C=NN4)F
In short: as §1

[15] = compound: CC1=C(C2=C(C=C1)C(=O)C3=CC=CC=C3N2CCCN)C
In short: as §1

Measured: log2 fold change

COQ9 (UniProt O75208)
inactive: erlotinib 0.035 | [1] 0.082 | [2] 0.006 | [3] 0.016 | [4] 0.034 | [5] 0.056 | [6] 0.012 | [7] 0.008 | [8] -0.018 | [9] -0.001 | IRAK-1-4 Inhibitor I 0.005 | ibrutinib 0.03 | [10] -0.007 | ralimetinib -0.055 | [11] 0.085 | [12] -0.092 | [13] -0.024 | pinometostat -0.062 | [14] 0.019 | [15] 0.043

C9orf64 (UniProt Q5T6V5)
inactive: erlotinib 0.046 | [1] 0.142 | [2] 0.009 | [3] 0.065 | [4] 0.117 | [5] 0.017 | [6] 0.054 | [7] -0.037 | [8] -0.001 | [9] -0.039 | IRAK-1-4 Inhibitor I -0.041 | ibrutinib -0.03 | [10] -0.019 | ralimetinib -0.018 | [11] -0.181 | [12] -0.288 | [13] 0.012 | pinometostat 0.053 | [14] 0.02 | [15] -0.097

CPSF1 (UniProt Q10570)
inactive: erlotinib -0.004 | [1] -0.057 | [2] -0.108 | [3] 0.039 | [4] -0.012 | [5] 0.02 | [6] -0.062 | [7] -0.045 | [8] 0.041 | [9] -0.037 | IRAK-1-4 Inhibitor I -0.006 | ibrutinib -0.007 | [10] 0.064 | ralimetinib 0 | [11] 0.036 | [12] -0.009 | [13] 0.075 | pinometostat 0.142 | [14] 0 | [15] -0.093

CAD (UniProt P27708)
active: [10] -0.402 | [15] 0.272
inactive: erlotinib -0.083 | [1] 0.042 | [2] -0.014 | [3] -0.003 | [4] 0.125 | [5] -0.011 | [6] 0.057 | [7] -0.063 | [8] 0.013 | [9] 0.046 | IRAK-1-4 Inhibitor I -0.064 | ibrutinib 0.008 | ralimetinib -0.06 | [11] -0.168 | [12] 0.029 | [13] 0.021 | pinometostat 0.028 | [14] 0.03

CCNK isoform 4 (UniProt O75909)
Chain of UniProt O75909 (O75909 whole entry, looked up): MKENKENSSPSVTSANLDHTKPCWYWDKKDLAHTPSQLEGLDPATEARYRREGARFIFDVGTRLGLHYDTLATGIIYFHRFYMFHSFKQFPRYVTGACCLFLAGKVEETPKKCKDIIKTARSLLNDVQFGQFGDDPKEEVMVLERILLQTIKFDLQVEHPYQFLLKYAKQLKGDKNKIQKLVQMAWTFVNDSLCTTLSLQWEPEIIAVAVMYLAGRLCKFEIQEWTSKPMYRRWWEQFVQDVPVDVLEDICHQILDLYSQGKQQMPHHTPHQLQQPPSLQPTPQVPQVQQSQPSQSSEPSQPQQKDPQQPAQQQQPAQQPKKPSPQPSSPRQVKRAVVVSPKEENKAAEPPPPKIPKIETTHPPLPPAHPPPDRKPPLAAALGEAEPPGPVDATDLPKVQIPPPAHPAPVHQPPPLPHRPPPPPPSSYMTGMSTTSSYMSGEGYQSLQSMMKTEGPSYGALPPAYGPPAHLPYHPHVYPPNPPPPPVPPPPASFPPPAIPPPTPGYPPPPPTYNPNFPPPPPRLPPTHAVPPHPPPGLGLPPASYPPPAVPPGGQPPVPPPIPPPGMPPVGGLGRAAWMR
inactive: erlotinib 0.079 | [1] 0.006 | [2] -0.138 | [3] -0.016 | [4] -0.126 | [5] -0.013 | [6] -0.068 | [7] -0.077 | [8] 0.047 | [9] -0.126 | IRAK-1-4 Inhibitor I -0.143 | ibrutinib 0.02 | [10] -0.058 | ralimetinib 0.031 | [11] -0.007 | [12] -0.008 | [13] 0.045 | pinometostat 0.15 | [14] -0.046 | [15] -0.047

CREB3L2 (UniProt Q70SY1)
Chain of UniProt Q70SY1 (Q70SY1 whole entry, looked up): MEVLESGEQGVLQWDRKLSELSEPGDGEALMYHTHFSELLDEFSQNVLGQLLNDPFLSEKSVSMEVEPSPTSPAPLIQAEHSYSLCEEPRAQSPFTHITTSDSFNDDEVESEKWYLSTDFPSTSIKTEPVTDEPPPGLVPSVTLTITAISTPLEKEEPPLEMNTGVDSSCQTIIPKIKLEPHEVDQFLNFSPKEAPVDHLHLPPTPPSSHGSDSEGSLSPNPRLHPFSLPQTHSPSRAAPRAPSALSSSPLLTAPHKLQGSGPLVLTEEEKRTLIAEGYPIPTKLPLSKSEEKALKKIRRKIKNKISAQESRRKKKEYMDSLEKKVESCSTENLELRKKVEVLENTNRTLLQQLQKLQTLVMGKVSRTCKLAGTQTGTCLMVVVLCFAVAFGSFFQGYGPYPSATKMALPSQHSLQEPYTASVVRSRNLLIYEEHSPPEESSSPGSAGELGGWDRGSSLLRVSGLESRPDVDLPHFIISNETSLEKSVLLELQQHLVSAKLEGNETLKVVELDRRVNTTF
inactive: erlotinib 0.424 | [1] 0.104 | [2] 0.057 | [3] -0.264 | [4] 0.113 | [5] -0.174 | [6] -0.1 | [7] -0.045 | [8] -0.206 | [9] 0.173 | IRAK-1-4 Inhibitor I 0.055 | ibrutinib 0.168 | [10] -0.108 | ralimetinib -0.01 | [11] -0.08 | [12] 0.322 | [13] 0.607 | pinometostat -0.193 | [14] -0.058 | [15] 0.074

CBX5 (UniProt P45973)
Chain of UniProt P45973 (P45973 whole entry, looked up): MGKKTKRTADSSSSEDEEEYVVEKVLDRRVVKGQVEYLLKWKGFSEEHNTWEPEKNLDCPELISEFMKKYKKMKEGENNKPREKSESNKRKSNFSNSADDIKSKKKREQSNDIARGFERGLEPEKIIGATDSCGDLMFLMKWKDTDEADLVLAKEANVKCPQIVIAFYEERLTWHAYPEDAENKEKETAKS
inactive: erlotinib -0.018 | [1] 0.08 | [2] 0 | [3] 0.043 | [4] 0.111 | [5] 0.025 | [6] 0.003 | [7] -0.028 | [8] -0.002 | [9] -0.015 | IRAK-1-4 Inhibitor I -0.076 | ibrutinib 0.002 | [10] -0.102 | ralimetinib -0.002 | [11] 0.056 | [12] -0.067 | [13] -0.001 | pinometostat -0.058 | [14] -0.024
active: [15] -0.545

CNN2 (UniProt Q99439)
Chain of UniProt Q99439 (Q99439 whole entry, looked up): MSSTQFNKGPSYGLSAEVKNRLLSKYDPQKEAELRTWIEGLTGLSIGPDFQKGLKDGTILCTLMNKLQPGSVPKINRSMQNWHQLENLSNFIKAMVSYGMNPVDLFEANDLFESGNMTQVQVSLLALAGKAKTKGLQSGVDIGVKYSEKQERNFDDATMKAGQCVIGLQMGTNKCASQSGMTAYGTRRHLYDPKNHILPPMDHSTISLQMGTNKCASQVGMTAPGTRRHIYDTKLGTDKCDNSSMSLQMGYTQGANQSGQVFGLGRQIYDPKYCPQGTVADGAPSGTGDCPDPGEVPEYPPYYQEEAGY
inactive: erlotinib 0.047 | [1] 0.124 | [2] 0.109 | [3] -0.039 | [4] 0.013 | [5] 0.032 | [6] -0.012 | [7] -0.011 | [8] -0.017 | [9] -0.042 | IRAK-1-4 Inhibitor I -0.037 | ibrutinib -0.07 | [10] 0.011 | ralimetinib 0.007 | [11] -0.091 | [12] -0.052 | [13] 0.038 | pinometostat 0.018 | [14] 0.05 | [15] 0.007

CDAN1 (UniProt Q8IWY9)
Chain of UniProt Q8IWY9 (Q8IWY9 whole entry, looked up): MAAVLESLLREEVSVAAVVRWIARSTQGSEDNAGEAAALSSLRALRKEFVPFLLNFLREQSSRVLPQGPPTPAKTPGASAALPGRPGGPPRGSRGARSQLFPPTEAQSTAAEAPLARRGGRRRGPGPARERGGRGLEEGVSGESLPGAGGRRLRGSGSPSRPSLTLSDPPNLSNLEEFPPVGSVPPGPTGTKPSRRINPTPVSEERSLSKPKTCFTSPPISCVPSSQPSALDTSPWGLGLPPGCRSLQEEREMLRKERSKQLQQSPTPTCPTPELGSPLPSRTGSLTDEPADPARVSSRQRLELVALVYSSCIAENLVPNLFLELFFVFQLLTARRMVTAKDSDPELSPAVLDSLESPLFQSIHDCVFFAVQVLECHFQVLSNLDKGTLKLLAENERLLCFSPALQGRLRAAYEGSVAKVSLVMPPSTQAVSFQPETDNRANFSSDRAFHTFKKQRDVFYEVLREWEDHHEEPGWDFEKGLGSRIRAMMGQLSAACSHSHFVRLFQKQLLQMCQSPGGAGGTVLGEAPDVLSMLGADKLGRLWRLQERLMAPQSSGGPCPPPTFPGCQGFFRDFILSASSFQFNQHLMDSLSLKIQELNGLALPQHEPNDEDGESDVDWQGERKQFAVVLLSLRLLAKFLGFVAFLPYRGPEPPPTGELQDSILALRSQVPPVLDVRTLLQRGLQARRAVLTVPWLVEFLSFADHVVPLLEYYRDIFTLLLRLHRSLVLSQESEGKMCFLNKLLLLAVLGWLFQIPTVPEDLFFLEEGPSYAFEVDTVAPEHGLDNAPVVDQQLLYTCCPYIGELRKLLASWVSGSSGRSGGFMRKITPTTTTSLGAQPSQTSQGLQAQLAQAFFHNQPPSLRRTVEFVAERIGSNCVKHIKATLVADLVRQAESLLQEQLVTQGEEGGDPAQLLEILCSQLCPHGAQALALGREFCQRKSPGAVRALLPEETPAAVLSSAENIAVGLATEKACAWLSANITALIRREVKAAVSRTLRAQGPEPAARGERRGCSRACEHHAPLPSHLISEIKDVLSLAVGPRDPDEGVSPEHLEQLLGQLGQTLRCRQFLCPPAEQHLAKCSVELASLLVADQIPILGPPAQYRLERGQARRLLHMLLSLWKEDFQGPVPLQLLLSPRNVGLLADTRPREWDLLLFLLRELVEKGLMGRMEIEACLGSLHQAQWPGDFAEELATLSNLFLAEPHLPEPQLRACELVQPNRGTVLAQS
active: [15] -0.398
inactive: erlotinib -0.031 | [1] 0.048 | [2] -0.171 | [3] -0.011 | [4] 0.039 | [5] 0.066 | [6] 0.019 | [7] -0.057 | [8] 0.109 | [9] 0.03 | IRAK-1-4 Inhibitor I 0.057 | ibrutinib -0.001 | [10] -0.044 | ralimetinib -0.036 | [11] -0.168 | [12] -0.051 | [13] -0.006 | pinometostat 0.026 | [14] 0.009

C19orf53 (UniProt Q9UNZ5)
inactive: erlotinib -0.161 | [1] -0.216 | [2] -0.52 | [3] 0.079 | [4] -0.129 | [5] -0.011 | [6] -0.024 | [7] -0.028 | [8] 0.053 | [9] -0.176 | IRAK-1-4 Inhibitor I -0.136 | ibrutinib 0.031 | [10] 0.12 | ralimetinib 0.201 | [11] 0.043 | [12] 0.013 | [13] 0.126 | pinometostat 0.32 | [14] 0.079 | [15] -0.546

CPT1A (UniProt P50416)
inactive: erlotinib -0.008 | [1] 0.042 | [2] -0.111 | [3] 0.008 | [4] -0.028 | [5] -0.096 | [6] 0 | [7] 0.081 | [8] -0.055 | [9] 0.076 | IRAK-1-4 Inhibitor I -0.163 | ibrutinib -0.024 | [10] -0.103 | ralimetinib 0.05 | [11] 0.049 | [12] 0.195 | [13] -0.03 | pinometostat 0.06 | [14] -0.109 | [15] -0.047

CSK (UniProt P41240)
inactive: erlotinib 0.023 | [1] 0.031 | [2] -0.038 | [3] 0.005 | [4] 0.056 | [5] -0.022 | [6] 0.024 | [7] -0.02 | [8] -0.034 | [9] -0.05 | IRAK-1-4 Inhibitor I -0.016 | ibrutinib 0.074 | [10] 0.111 | ralimetinib 0.011 | [11] -0.034 | [12] -0.131 | [13] 0.031 | pinometostat 0 | [14] -0.016 | [15] -0.011

CDK12 (UniProt Q9NYV4)
Chain of UniProt Q9NYV4 (Q9NYV4 whole entry, looked up): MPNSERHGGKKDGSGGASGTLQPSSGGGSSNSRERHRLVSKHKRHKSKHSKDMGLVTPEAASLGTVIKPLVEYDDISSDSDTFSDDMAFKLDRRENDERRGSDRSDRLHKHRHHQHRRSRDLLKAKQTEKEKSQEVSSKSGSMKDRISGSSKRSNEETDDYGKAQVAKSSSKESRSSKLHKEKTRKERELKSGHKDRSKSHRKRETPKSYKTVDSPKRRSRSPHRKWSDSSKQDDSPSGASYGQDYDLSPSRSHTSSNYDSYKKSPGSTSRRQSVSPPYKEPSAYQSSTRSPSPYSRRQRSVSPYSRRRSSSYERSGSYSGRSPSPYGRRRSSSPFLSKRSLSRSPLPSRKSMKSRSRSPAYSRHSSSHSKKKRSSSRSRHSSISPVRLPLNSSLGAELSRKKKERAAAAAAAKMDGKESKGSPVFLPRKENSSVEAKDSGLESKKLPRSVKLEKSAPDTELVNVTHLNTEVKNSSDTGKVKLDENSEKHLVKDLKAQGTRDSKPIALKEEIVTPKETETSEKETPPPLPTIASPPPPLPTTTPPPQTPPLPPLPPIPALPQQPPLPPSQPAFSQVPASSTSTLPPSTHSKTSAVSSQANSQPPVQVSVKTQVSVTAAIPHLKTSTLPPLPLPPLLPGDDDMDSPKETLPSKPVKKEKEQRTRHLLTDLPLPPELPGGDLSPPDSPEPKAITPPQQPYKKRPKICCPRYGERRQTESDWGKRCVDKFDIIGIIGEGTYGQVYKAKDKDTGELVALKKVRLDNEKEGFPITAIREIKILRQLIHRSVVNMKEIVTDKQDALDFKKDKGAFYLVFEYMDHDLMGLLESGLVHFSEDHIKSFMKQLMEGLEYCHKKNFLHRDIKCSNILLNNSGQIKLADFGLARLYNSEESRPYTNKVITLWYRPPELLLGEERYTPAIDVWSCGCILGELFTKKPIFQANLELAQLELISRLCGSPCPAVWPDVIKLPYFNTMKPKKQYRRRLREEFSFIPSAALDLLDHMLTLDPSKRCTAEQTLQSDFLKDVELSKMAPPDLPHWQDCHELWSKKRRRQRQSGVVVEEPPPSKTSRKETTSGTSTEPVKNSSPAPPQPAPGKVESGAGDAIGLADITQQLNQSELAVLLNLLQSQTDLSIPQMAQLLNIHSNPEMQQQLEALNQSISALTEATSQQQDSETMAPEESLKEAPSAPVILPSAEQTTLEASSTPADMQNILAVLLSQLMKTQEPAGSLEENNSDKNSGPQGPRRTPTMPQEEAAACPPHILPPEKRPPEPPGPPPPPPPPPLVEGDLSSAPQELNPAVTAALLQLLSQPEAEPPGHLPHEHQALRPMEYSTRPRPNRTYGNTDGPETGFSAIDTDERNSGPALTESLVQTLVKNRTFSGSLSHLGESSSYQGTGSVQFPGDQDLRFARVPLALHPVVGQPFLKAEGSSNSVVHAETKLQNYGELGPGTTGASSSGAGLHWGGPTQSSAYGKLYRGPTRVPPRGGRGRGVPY
inactive: erlotinib -0.049 | [1] 0.001 | [2] -0.44 | [3] 0.076 | [4] -0.06 | [5] -0.053 | [6] -0.066 | [7] -0.23 | [8] -0.077 | [9] -0.187 | IRAK-1-4 Inhibitor I -0.179 | ibrutinib 0.008 | [10] -0.566 | ralimetinib 0.138 | [11] 0.067 | [12] -0.211 | [13] 0.006 | pinometostat 0.399 | [14] 0.041 | [15] -0.014

CBS (UniProt P35520)
Chain of UniProt P35520 (P35520 whole entry, looked up): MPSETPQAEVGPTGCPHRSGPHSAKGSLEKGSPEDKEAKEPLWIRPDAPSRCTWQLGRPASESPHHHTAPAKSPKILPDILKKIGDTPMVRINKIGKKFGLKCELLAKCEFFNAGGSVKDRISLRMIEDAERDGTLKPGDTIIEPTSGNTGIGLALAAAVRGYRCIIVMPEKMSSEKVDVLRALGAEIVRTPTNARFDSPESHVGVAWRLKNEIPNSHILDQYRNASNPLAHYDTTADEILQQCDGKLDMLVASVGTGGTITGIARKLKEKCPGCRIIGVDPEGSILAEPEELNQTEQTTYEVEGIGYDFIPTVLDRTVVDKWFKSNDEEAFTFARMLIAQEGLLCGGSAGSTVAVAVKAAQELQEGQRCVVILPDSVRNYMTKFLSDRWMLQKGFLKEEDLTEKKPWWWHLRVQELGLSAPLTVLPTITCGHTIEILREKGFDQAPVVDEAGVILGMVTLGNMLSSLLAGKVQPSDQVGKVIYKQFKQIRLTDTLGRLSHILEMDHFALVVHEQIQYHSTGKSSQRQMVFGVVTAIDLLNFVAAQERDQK
inactive: erlotinib 0.014 | [1] -0.031 | [2] 0.039 | [3] -0.014 | [4] -0.026 | [5] 0.013 | [6] -0.03 | [7] 0.052 | [8] 0.025 | [9] 0.042 | IRAK-1-4 Inhibitor I 0.044 | ibrutinib -0.007 | [10] 0.008 | ralimetinib -0.01 | [11] 0.027 | [12] 0.036 | [13] -0.013 | pinometostat -0.048 | [14] 0.034 | [15] 0.001

CDC37L1 (UniProt Q7L3B6)
inactive: erlotinib -0.069 | [1] 0.008 | [2] -0.007 | [3] -0.035 | [4] 0.054 | [5] 0.068 | [6] 0 | [7] -0.012 | [8] 0.203 | [9] 0.357 | IRAK-1-4 Inhibitor I 0.004 | ibrutinib -0.018 | [10] -0.012 | ralimetinib -0.059 | [11] -0.118 | [12] -0.004 | [13] 0 | pinometostat -0.015 | [14] 0.062 | [15] -0.281

CEMIP2 (UniProt Q9UHN6)
inactive: erlotinib 0.076 | [1] 0.018 | [2] -0.042 | [3] 0.001 | [4] 0.087 | [5] 0.029 | [6] -0.071 | [7] -0.066 | [8] 0.084 | [9] 0.041 | IRAK-1-4 Inhibitor I 0 | ibrutinib 0.096 | [10] -0.045 | ralimetinib -0.023 | [11] -0.026 | [12] 0.122 | [13] 0.11 | pinometostat -0.035 | [14] -0.211 | [15] 0.057
